Common to all, as to assay: NCI-60 one-dose screen, 48 h (100 = growth as untreated, 0 = no growth, -100 = all killed)
In one assay the test system is DU-145 prostate. Conditions: 10 µM unless noted.
Another assay deals with K-562 leukemia. Conditions: 10 µM unless noted.
In a further assay the test system is MALME-3M melanoma. Conditions: 10 µM unless noted.
For a further assay, the system named is MDA-MB-231 breast. Conditions: 10 µM unless noted.
A further assay relates to RXF 393 renal. Conditions: 10 µM unless noted.
A further assay deals with SF-268 CNS. Conditions: 10 µM unless noted.
Another assay relates to SF-295 CNS. Conditions: 10 µM unless noted.
Another assay concerns SF-539 CNS. The note with it: 10 µM unless noted.
A further assay relates to UACC-257 melanoma. Conditions: 10 µM unless noted.
A further assay concerns M14 melanoma. Conditions: 10 µM unless noted.
Another assay concerns HCT-15 colon. Conditions: 10 µM unless noted.
In a further assay the test system is HT29 colon. Conditions: 10 µM unless noted.
In another assay the test system is SNB-19 CNS. Conditions: 10 µM unless noted.
In a further assay the test system is U251 CNS. Conditions: 10 µM unless noted.
The subject of the next assay is PC-3 prostate. Conditions: 10 µM unless noted.
The test system of the next assay is SK-MEL-5 melanoma. The note with it: 10 µM unless noted.
The next assay deals with UACC-62 melanoma. Conditions: 10 µM unless noted.
A further assay concerns LOX IMVI melanoma. Conditions: 10 µM.
For a further assay, the system named is SK-MEL-28 melanoma. The note with it: 10 µM unless noted.

SMILES strings stand for the structures. Compounds without any hit were thinned out: in the full panel of roughly 83,000, 20% have a hit.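 Interpretation: 100, growth as untreated; towards 0, rising growth inhibition; 0, no net growth; 0 to -100, cell death. Compounds scoring below 10 were considered active.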 Unmarked numbers belong to inactive results. Calls of active or inactive are those of the source.

Consider `COC(=O)/C=C/c1cccc2c1C(=O)NC(C)(c1cc3cc4ccccc4cc3oc1=O)N2` (configuration not stated), for which the growth with DU-145 prostate is 46.1%; with K-562 leukemia it was 46.7%; with MALME-3M melanoma, 19.6%; with MDA-MB-231 breast it was 28.5%; with RXF 393 renal it was -0.792% (active); in the assay on SF-268 CNS it was 42.8%. Further, the growth is 75.3% in the assay with SF-295 CNS; 44.7% in the assay with SF-539 CNS; 77.8% in the assay on UACC-257 melanoma; 55.9% in the assay on M14 melanoma; 54.6% with HCT-15 colon; 32.9% with HT29 colon. In addition, the growth was 49.7% with SNB-19 CNS; 43.8% in the assay on U251 CNS; 38.9% with PC-3 prostate; 79.5% in the assay on SK-MEL-5 melanoma; 49.2% with UACC-62 melanoma; 6.32% (active) with LOX IMVI melanoma. In addition, the growth with SK-MEL-28 melanoma is 58%.
For `Cn1cc(-c2cc3nc(-c4cn(C)c5ncc(Br)cc45)cc(N)n3n2)c2cc(Cl)ccc21`, the growth in the assay on DU-145 prostate is -58.3% (active); with K-562 leukemia, -29.2% (active); in the assay with MALME-3M melanoma it was -91.9% (active); in the assay on MDA-MB-231 breast, -85.5% (active); in the assay with RXF 393 renal it was -64.4% (active); with SF-268 CNS, 20.1%. In addition, the growth in the assay with SF-295 CNS was -72.5% (active); with SF-539 CNS, -96.9% (active); in the assay on UACC-257 melanoma, -82.7% (active); with M14 melanoma, -86.8% (active); with HCT-15 colon it was -77.6% (active); in the assay on HT29 colon it was -89.2% (active). The growth in the assay with SNB-19 CNS is -74.2% (active); in the assay on U251 CNS, -67.9% (active); with PC-3 prostate, -62.5% (active); with SK-MEL-5 melanoma, -77.1% (active); in the assay on UACC-62 melanoma, -96% (active); with LOX IMVI melanoma, -95.1% (active). Besides, the growth in the assay on SK-MEL-28 melanoma was -90.7% (active).
`CC(=O)c1cccc(NC(=O)CCC(=O)NS(=O)(=O)c2ccc(C)cc2)c1`: the growth in the assay on DU-145 prostate is 122%; in the assay with K-562 leukemia, 101%; in the assay on MALME-3M melanoma it was 103%; with MDA-MB-231 breast it was 107%; in the assay on RXF 393 renal, 132%; in the assay on SF-268 CNS it was 134%. Also, the growth is 104% in the assay on SF-295 CNS; 105% in the assay with SF-539 CNS; 103% in the assay on UACC-257 melanoma; 102% in the assay with M14 melanoma; 107% in the assay with HCT-15 colon; 106% in the assay on HT29 colon. Besides, the growth with SNB-19 CNS is 98.5%; in the assay with U251 CNS, 104%; in the assay on PC-3 prostate, 105%; with SK-MEL-5 melanoma, 109%; with UACC-62 melanoma, 102%; in the assay on LOX IMVI melanoma, 104%. The growth with SK-MEL-28 melanoma is 108%.
`O=c1oc2ccc(Br)cc2cc1C1=CSc2nc3sc4c(c3c(=O)n2N=C1)CCCC4`: the growth in the assay on DU-145 prostate was 107%; with K-562 leukemia, 97.1%; with MALME-3M melanoma it was 89%; in the assay on MDA-MB-231 breast, 88.2%; in the assay with RXF 393 renal, 167%; in the assay with SF-268 CNS, 101%. Further, the growth was 101% in the assay on SF-295 CNS; 100% in the assay with SF-539 CNS; 90.9% with UACC-257 melanoma; 92.4% in the assay with M14 melanoma; 95.1% with HCT-15 colon; 108% in the assay with HT29 colon. Further, the growth with SNB-19 CNS is 97%; with U251 CNS it was 99.3%; with PC-3 prostate it was 76.7%; in the assay with SK-MEL-5 melanoma, 96.9%; in the assay with UACC-62 melanoma, 71.7%; with LOX IMVI melanoma, 86.4%. For the same molecule, the growth with SK-MEL-28 melanoma is 105%.
With `CN(C)CCCNC(=O)c1cc(NC(=O)c2cc(NC(=O)c3ccc(/C=C/c4ccccc4)cc3)cn2C)cn1C`, the growth with DU-145 prostate is 57.1%; with K-562 leukemia, -41% (active); with MALME-3M melanoma it was 35%; with MDA-MB-231 breast, 65.6%; with RXF 393 renal, 25%; in the assay with SF-268 CNS it was 48.9%. Moreover, the growth with SF-295 CNS was 35.2%; in the assay on SF-539 CNS, 32.7%; with UACC-257 melanoma, 54.2%; in the assay with M14 melanoma it was 48.1%; in the assay on HCT-15 colon, 44.3%; with HT29 colon, 2.73% (active). Also, the growth was 78% in the assay with SNB-19 CNS; -14.9% (active) with U251 CNS; 46.6% with PC-3 prostate; 40.3% with SK-MEL-5 melanoma; 10.1% with UACC-62 melanoma; -86.1% (active) in the assay with LOX IMVI melanoma. The growth in the assay with SK-MEL-28 melanoma is 60.2%.
`C=C1CC[C@@H]2[C@]3(C)COC(c4ccco4)O[C@@H]3CC[C@@]2(C)[C@@H]1C/C=C1/C(=O)OCC1OC(C)=O` (some centres not stated): the growth in the assay on DU-145 prostate is 48.8%; in the assay with K-562 leukemia it was 3.97% (active); in the assay with MALME-3M melanoma it was -60.3% (active); in the assay on MDA-MB-231 breast, 48.8%; in the assay on RXF 393 renal, 27.5%; in the assay on SF-268 CNS, 67.8%. Also, the growth is 59.5% with SF-295 CNS; -47.3% (active) in the assay with SF-539 CNS; 58.7% in the assay on UACC-257 melanoma; 19% with M14 melanoma; -59% (active) in the assay on HCT-15 colon; -46% (active) in the assay with HT29 colon. Also, the growth is 75.9% in the assay on SNB-19 CNS; 8.15% (active) with U251 CNS; 18.8% in the assay on PC-3 prostate; 43.9% in the assay with SK-MEL-5 melanoma; 34.5% in the assay with UACC-62 melanoma; -100% (active) in the assay on LOX IMVI melanoma. The growth in the assay on SK-MEL-28 melanoma is 59.6%.
Regarding `CC(=O)c1cc(C(=O)c2ccccc2)n2c1ccc1ccccc12`, the growth in the assay with DU-145 prostate is 128%; with K-562 leukemia, 94.4%; in the assay with MALME-3M melanoma, 131%; in the assay with MDA-MB-231 breast, 78.4%; in the assay with RXF 393 renal it was 93.1%; with SF-268 CNS, 110%. Besides, the growth in the assay on SF-295 CNS is 106%; in the assay on SF-539 CNS, 82.5%; with UACC-257 melanoma it was 118%; in the assay on M14 melanoma, 101%; with HCT-15 colon, 104%; with HT29 colon it was 109%. Moreover, the growth with SNB-19 CNS was 98%; in the assay with U251 CNS it was 106%; in the assay with PC-3 prostate, 81%; in the assay with SK-MEL-5 melanoma it was 104%; in the assay on UACC-62 melanoma, 86.9%; in the assay with LOX IMVI melanoma it was 96.7%. Moreover, the growth in the assay on SK-MEL-28 melanoma was 122%.
As to `Cc1ccccc1[C@H]1C(C(=O)c2ccc(Cl)cc2)C2(N[C@@H]1c1ccccc1)C(=O)Nc1ccc(Cl)cc12` (some centres not stated), the growth with DU-145 prostate was 5.12% (active); in the assay on K-562 leukemia, -2.2% (active); in the assay on MALME-3M melanoma it was -33.3% (active); with MDA-MB-231 breast, -72.2% (active); with RXF 393 renal it was -67.7% (active); in the assay with SF-268 CNS, 29.3%. In addition, the growth with SF-295 CNS was -22.5% (active); in the assay on SF-539 CNS it was -58.1% (active); in the assay with UACC-257 melanoma, 4.82% (active); with M14 melanoma, -78.4% (active); with HCT-15 colon, -69.1% (active); with HT29 colon, -88.5% (active). In addition, the growth is 17.4% in the assay with SNB-19 CNS; -82.9% (active) with U251 CNS; -26.9% (active) with PC-3 prostate; 0.559% (active) with SK-MEL-5 melanoma; -55.5% (active) in the assay with UACC-62 melanoma; -100% (active) in the assay with LOX IMVI melanoma. Moreover, in the assay with SK-MEL-28 melanoma, the growth was -23.4% (active).

For the origin of these results see PubChem BioAssay (NCI).
